Results published in PubChem BioAssay (NCATS).
Inconclusive results are not listed. Calls of active or inactive are those of the source. Calls come from the whole dose curve; as a rule, active = well fitted cell-killing curve with a large enough effect; inconclusive = small, poorly fitted or top-dose-only effect, or effect the other way; inactive = no such curve, though single readings can be large or run the other way.

Test: Quantitative High-Throughput drug screen in 47 multiple myeloma cell lines against the NCATS MIPE library collection: Delta47_JCRB cell viability assay (AID 1918925; note: nearly all actives have a fitted effect of over 45% in size;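 for viability (% of DMSO): 0% = media-only wells and 100% = DMSO-only wells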)
Settings: Delta47 myeloma viability, CellTiter-Glo ATP, 48 h; series mostly up to 45.8 µM; viability (% of DMSO): at the top concentration
In short: (§1)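 Steps: seed 500 cells per well; pin-transfer MIPE 4.0 library; incubate 48 h at 37C, 5% CO2, humidified; add CellTiter-Glo, 5 min room temperature; read luminescence.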
Potency is the fitted concentration of half-maximal effect.

SMILES | Potency | viability (% of DMSO)
CC(C)C[C@H](NC(=O)c1cc2ccccc2s1)C(=O)N1CCN(C(=O)[C@H](CO)NS(=O)(=O)c2ccc(Cl)cc2Cl)CC1 | 26.4 µM (active) | 
COc1ccc2c(c1)c(C1=C(c3c[nH]c4ccccc34)C(=O)NC1=O)cn2CCCN(C)C | 7.43 µM (active) | 
Cc1ccc(S(=O)(=O)OCC(=O)Nc2ccc(C(=O)O)c(O)c2)cc1 | 16.6 µM (active) | 
O=C(c1ccc(C=Cc2n[nH]c3ccccc23)cc1)N1CCNCC1 | 3.32 µM (active) | 
C[C@@H]1[C@H](O)[C@@H](C)C=CC=CC=CC=CC=CC=CC=C[C@H](O[C@@H]2O[C@H](C)[C@H](O)[C@H](N)[C@@H]2O)C[C@@H]2O[C@](O)(C[C@@H](O)C[C@@H](O)[C@H](O)CC[C@@H](O)C[C@@H](O)CC(=O)O[C@H]1C)C[C@H](O)[C@@H]2C(=O)O |  | 106% (inactive)

Test: Quantitative High-Throughput drug screen in 47 multiple myeloma cell lines against the NCATS MIPE library collection: EJM_DSMZ cell viability assay (AID 1918926; note: nearly all actives have a fitted effect of over 30% in size;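 for viability, % of control: 100% = DMSO-only wells and 0% = media-only wells without cells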)
Settings: EJM myeloma cell viability, CellTiter-Glo ATP, 48 h; series mostly up to 45.8 µM; viability, % of control: at the top concentration
In short: as §1

SMILES | Potency | viability, % of control
Clc1ccc(COC(Cn2ccnc2)c2ccc(Cl)cc2Cl)c(Cl)c1 (configuration not stated) | 20.9 µM (active) | 
CC1(C)[C@H]2CC[C@]3(C)[C@@H](C(=O)C=C4[C@@H]5C[C@@](C)(C(=O)O)CC[C@]5(C)CC[C@]43C)[C@@]2(C)CC[C@@H]1O |  | 111% (inactive)
CC(=O)OCC(=O)[C@@]1(O)CC[C@H]2[C@@H]3CCC4=CC(=O)C=C[C@]4(C)[C@@H]3[C@@H](O)C[C@@]21C |  | 95.1% (inactive)
Nc1ncnc2c1ncn2[C@@H]1O[C@H](CO)[C@@H](O)[C@@H]1O |  | 86.3% (inactive)
CC(=O)NCCC(=O)N[C@@H](CCC(N)=O)C(=O)N[C@@H](CO)C(=O)N[C@@H](CCC(N)=O)C(=O)N[C@@H](CCC(N)=O)C(=O)N[C@H](C(=O)N[C@@H](Cc1ccccc1)C(=O)N[C@]1(C)CCCCCCC=CCCC[C@@](C)(C(=O)N[C@@H](CCC(N)=O)C(=O)N[C@@H](CC(N)=O)C(N)=O)NC(=O)[C@H](CC(C)C)NC(=O)[C@H](CC(C)C)NC(=O)[C@@H](CCCNC(=N)N)NC(=O)[C@H](Cc2c[nH]c3ccccc23)NC(=O)[C@H](CC(C)C)NC(=O)[C@H](CC(N)=O)NC1=O)[C@H](C)O | 18.7 µM (active) | 
CC(C)C[C@H](NC(=O)c1cc2ccccc2s1)C(=O)N1CCN(C(=O)[C@H](CO)NS(=O)(=O)c2ccc(Cl)cc2Cl)CC1 | 18.7 µM (active) | 
C[C@@H]1[C@H](O)[C@@H](C)C=CC=CC=CC=CC=CC=CC=C[C@H](O[C@@H]2O[C@H](C)[C@H](O)[C@H](N)[C@@H]2O)C[C@@H]2O[C@](O)(C[C@@H](O)C[C@@H](O)[C@H](O)CC[C@@H](O)C[C@@H](O)CC(=O)O[C@H]1C)C[C@H](O)[C@@H]2C(=O)O |  | 119% (inactive)

Test: Quantitative High-Throughput drug screen in 47 multiple myeloma cell lines against the NCATS MIPE library collection: AMO1_DSMZ cell viability assay (AID 1918927; note: nearly all actives have a fitted effect of over 30% in size;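 for viability, % of DMSO: 100% = DMSO only wells and 0% = cell-free media only wells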)
Settings: AMO1 myeloma cells viability, CellTiter-Glo ATP luminescence, 48 h; series mostly up to 45.8 µM; viability, % of DMSO: at the top concentration
In short: as §1

SMILES | Potency | viability, % of DMSO
O=C(C=Cc1ccc(O)cc1)c1ccc(O)cc1O | 10.5 µM (active) | 
CCc1cc(-c2n[nH]c(C)c2-c2ccc3c(c2)OCCO3)c(O)cc1O | 3.72 µM (active) | 
CCCCCCCCCCCCCC(=O)N[C@H](CO)[C@H](O)c1ccc([N+](=O)[O-])cc1 | 10.5 µM (active) | 
COc1ccc(CCN(C)CCCOc2ccc(S(=O)(=O)c3[nH]c4ccccc4c3C(C)C)cc2)cc1OC |  | 128% (inactive)
Clc1ccc(COC(Cn2ccnc2)c2ccc(Cl)cc2Cl)c(Cl)c1 (configuration not stated) | 23.5 µM (active) | 
CCOc1ccccc1N=Nc1c(C)[nH]n(-c2nc(-c3ccccc3)cs2)c1=O |  | 113% (inactive)
CN(C(Cc1ccc(OS(=O)(=O)c2cccc3cnccc23)cc1)C(=O)N1CCN(c2ccccc2)CC1)S(=O)(=O)c1cccc2cnccc12 (configuration not stated) | 8.33 µM (active) | 
COc1cc(Cl)cn2c(-c3cccc(NC4CNC4)n3)cnc12 | 5.26 µM (active) | 
COc1cc2nc(-c3cc(F)ccc3O)nc(N[C@@H]3CNC[C@@H]3C(C)(C)O)c2cc1OC | 6.62 µM (active) | 
Cc1nn(Cc2ccccc2Cl)c(C)c1CN(C)CC(O)COc1ccc(Cl)cc1 (configuration not stated) |  | 117% (inactive)
Nc1ncnc2c1ncn2[C@@H]1O[C@H](CO)[C@@H](O)[C@@H]1O | 1.87 µM (active) | 
C=C[C@@H]1CN2CCC1C[C@@H]2C(O)c1ccnc2ccc(OC)cc12 (some centres not stated) |  | 99.7% (inactive)
CO[C@H]1/C=C\O[C@@]2(C)Oc3c(C)c(O)c4c(O)c(c5c(nc6cc(C)ccn65)c4c3C2=O)NC(=O)C(C)=CC=C[C@H](C)[C@H](O)[C@@H](C)[C@@H](O)[C@@H](C)[C@H](OC(C)=O)[C@H]1C | 16.6 µM (active) | 
O=S(=O)(NCCNCC=Cc1ccc(Br)cc1)c1cccc2cnccc12 | 16.6 µM (active) | 
C=CCc1cccc(C=NNC(=O)CN2CCN(Cc3ccccc3)CC2)c1O | 5.26 µM (active) | 
CC(C)Oc1cc(Nc2nc(N[C@@H](C)c3ccc(F)cn3)ncc2Cl)[nH]n1 | 18.7 µM (active) | 
CN(C)c1nc(Cc2ccc(NC(=O)c3ccc(C(F)(F)F)cc3)cc2)nc(N(C)C)c1CC(=O)O |  | 108% (inactive)
CN[C@@H]1CN(c2ccc3c(=O)c(C(=O)O)cn(-c4nccs4)c3n2)C[C@@H]1OC | 0.812 µM (active) | 
CC(C)C[C@@H](C(=O)N[C@H](C(=O)OC1CCCC1)c1ccccc1)[C@H](O)C(=O)NO |  | 108% (inactive)
CCC(=O)OCC(=O)[C@@]1(OC(=O)CC)[C@@H](C)C[C@@H]2[C@H]3CCC4=CC(=O)C=C[C@]4(C)[C@@]3(F)[C@@H](O)C[C@@]21C | 9.35 µM (active) | 
Cc1ccc2c(c1)c1c(n2CCc2ccc(C)nc2)CCN(C)C1 |  | 93.9% (inactive)
COc1c(C)cnc(Cn2cnc3c(Cl)nc(N)nc32)c1C | 0.0833 µM (active) | 
OC[C@H]1O[C@@H](O[C@H]2[C@@H](O)[C@@](O)(CO)O[C@@H]2CO)[C@H](O)[C@@H](O)[C@@H]1O |  | 91.9% (inactive)
COc1ccc2c(c1)c(C1=C(c3c[nH]c4ccccc34)C(=O)NC1=O)cn2CCCN(C)C | 14.8 µM (active) | 
Cc1ccc(S(=O)(=O)OCC(=O)Nc2ccc(C(=O)O)c(O)c2)cc1 |  | 88.8% (inactive)
